Test [1] can be described thus: SU-DIPG-VI glioma cell viability, MIPE4.0 library, CellTiter-Glo luminescence, qHTS (AID 1347066; cut-off not given, nearly all actives have AC50 up to about 30 µM;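 note: cells exposed to compound for 48 hours before readout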). Particulars: CellTiter-Glo ATP luminescence. On the technique in general: ATP-based viability assays read luminescence as a measure of living cells.
The nature of test [2]: JHH-DIPG-1 glioma cell viability, MIPE5.0 library, CellTiter-Glo luminescence, qHTS (AID 1347067; cut-off not given, nearly all actives have AC50 up to about 26 µM;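 note: cells exposed to compound for 48 hours before readout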). Particulars: JHH-DIPG-1 glioma viability, CellTiter-Glo ATP luminescence.
The nature of test [3]: SU-DIPG-XXV glioma cell viability, MIPE5.0 library, qHTS (AID 1347068; cut-off not given, nearly all actives have IC50 up to about 30 µM;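 for IC50: cells exposed to compound for 48 hours before viability readout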). (In qHTS, concentration-response curves come from the screen itself.)
A short description of test [4]: sensitizers of A549 cells to miR-34 induction, primary screen, imaging, A549 dox-inducible miR-34, nuclei and caspase counts (AID 1347080). Particulars: A549 miR-34 inducible, Hoechst nuclei count, 48 h.
Test [5] in a line: survival rescue of mitochondrial mutant cells in low glucose, primary screen, MELAS cybrids, Rieske KO mouse fibroblasts, CellTiter-Glo (AID 1508586;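 active = mean z-score across replicates of 1.96 or higher in either the MELAS or the Rieske mutant cell line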;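 note: z relative to plate mean and SD of compound and empty wells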).
Test [6] has as its target NAD(+) hydrolase SARM1 (Homo sapiens) (UniProt Q6SZW1). Briefly: SARM1 TIR NADase inhibitors, cell lysate, NAD-Glo luminescence (AID 1508614;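 active = compound whose remaining NAD level is above about 45 nM, limit read from the data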;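 note: higher remaining NAD means stronger inhibition of SARM1 NADase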). Particulars: SAM-TIR HEK293T lysate NADase, at 1 µM, stronger effect = higher value.
The target of test [7] is Mitogen-activated protein kinase 7 (Homo sapiens) (UniProt Q13164). Kind of test: ERK5 transactivation activators in reporter cells, primary screen, cell-based, HTS (AID 1508626;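 active = luciferase signal above three times the same-plate solvent-only control wells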;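 note: luciferase driven by Gal4-ERK5 fusion binding five Gal4 sites before minimal TATA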). To be noted: HeLa Gal4-ERK5 transactivation, 18 h, at 5 µM, stronger effect = higher value.
Test [8] is described as follows: viability loss in pontine glioma line – cell-based, SU-DIPG-XXV, MIPE5.0, CellTiter-Glo, qHTS, dose response (AID 1347065; cut-off not given, nearly all actives have AC50 up to about 26 µM;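 note: cells exposed to compound for 48 hours before ATP readout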). Particulars: CellTiter-Glo ATP luminescence.
Test [9] in a line: viability rescue of complex I mutant cybrids, primary screen, cell-based, galactose medium, ATP luminescence (AID 1645843;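 active = z-score of at least 1.8 in each of two replicates, scored against plate mean and spread of sample wells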;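 note: positive z means more ATP and so rescue of galactose-driven cybrid death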). Particulars: complex I mutant cybrid cells, 72 h, stronger effect = higher value.
The nature of test [10]: phospholipid biosynthesis inhibitors in animal cells, primary screen, cell-based, LOPAC library, screen 4 (AID 1347384; call rule not given here). Particulars: phospholipid biosynthesis inhibition screen, at 10 µM.
Where [11] appears, read: stronger effect = lower value, cell number ratio, induced over uninduced.
[12] abbreviates: measured here: relative caspase fold change +Dox/-Dox.
Where [13] appears, read: measured here: total cells with miR-34 induction, stronger effect = lower value.
Setting [14] is: measured here: total cells without miR-34 induction.
[15] abbreviates: MELAS cybrid survival, CellTiter-Glo 48 h, stronger effect = higher value.
Where [16] appears, read: Rieske KO mouse fibroblast survival, CellTiter-Glo 72 h.

“And” between values parts separate entries of the source, which are not always exact repeats. Equal values may be shown once. Records with an inconclusive call do not appear. The source made the active and inactive calls.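 Rule for the calls, unless noted: active = compounds whose cell count with miR-34 switched on is under 0.7 times the count with it off; inactive = the rest.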 Peptide text beside a SMILES is read from it.

NAD(+) hydrolase SARM1 (Homo sapiens), sequence (Q6SZW1 whole entry, looked up, the tested form may be a part): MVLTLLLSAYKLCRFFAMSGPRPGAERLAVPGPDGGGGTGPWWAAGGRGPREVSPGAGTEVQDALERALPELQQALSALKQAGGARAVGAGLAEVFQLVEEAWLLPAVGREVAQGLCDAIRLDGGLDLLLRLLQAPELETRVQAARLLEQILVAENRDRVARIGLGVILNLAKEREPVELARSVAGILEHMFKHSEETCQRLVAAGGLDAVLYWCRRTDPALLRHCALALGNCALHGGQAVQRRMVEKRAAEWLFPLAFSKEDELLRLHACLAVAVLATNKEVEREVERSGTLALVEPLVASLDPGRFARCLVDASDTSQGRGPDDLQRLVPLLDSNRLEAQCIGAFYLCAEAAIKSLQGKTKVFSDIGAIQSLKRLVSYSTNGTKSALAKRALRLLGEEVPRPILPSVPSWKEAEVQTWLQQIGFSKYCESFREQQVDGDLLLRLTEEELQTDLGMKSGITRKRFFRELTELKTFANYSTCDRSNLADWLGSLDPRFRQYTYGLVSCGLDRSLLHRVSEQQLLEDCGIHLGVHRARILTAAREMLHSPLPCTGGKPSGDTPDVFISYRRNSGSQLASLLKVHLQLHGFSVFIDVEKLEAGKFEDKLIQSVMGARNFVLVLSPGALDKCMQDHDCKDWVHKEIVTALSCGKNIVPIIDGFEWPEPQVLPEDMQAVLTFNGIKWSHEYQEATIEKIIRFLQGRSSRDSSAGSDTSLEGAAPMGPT
Mitogen-activated protein kinase 7 (Homo sapiens), sequence (Q13164 whole entry, looked up, the tested form may be a part): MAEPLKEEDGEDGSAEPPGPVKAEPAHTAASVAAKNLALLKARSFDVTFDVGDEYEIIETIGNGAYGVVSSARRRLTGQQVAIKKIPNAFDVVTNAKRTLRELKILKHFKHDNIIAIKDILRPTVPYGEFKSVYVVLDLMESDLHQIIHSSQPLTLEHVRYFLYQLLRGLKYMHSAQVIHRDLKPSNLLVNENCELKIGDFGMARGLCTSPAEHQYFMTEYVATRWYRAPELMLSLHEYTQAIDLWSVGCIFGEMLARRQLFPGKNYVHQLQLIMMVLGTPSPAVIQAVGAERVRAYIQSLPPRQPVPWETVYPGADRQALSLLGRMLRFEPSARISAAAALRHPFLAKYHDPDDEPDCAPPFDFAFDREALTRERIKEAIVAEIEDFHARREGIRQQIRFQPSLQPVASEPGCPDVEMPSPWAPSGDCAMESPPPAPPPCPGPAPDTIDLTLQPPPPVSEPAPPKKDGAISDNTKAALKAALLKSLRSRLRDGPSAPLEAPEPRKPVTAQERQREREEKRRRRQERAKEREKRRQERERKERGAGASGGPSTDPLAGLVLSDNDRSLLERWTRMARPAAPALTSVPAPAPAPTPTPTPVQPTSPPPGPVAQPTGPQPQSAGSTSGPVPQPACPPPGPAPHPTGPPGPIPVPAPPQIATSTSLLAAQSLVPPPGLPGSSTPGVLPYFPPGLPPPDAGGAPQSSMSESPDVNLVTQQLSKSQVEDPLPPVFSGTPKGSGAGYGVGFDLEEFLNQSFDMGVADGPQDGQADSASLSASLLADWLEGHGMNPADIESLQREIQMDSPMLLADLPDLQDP

Turning to `C/C=C(/C(=C/C)c1ccc(O)cc1)c1ccc(O)cc1`, the outcome in [1] was inactive. The AC50 in [2] was 20.9 µM (active). Further, in test [3], the IC50 is 23.5 µM (active). Further, the fold change in test [4] (setting [11]) is 0.888 (inactive) and 0.901 (inactive); in test [4] (setting [12]) it was 1.32 and 1.91. The cell count in test [4] (setting [13]) was 7250 and 10300; in [4] (setting [14]), 8160 and 11500. Further, the z-score in [5] (setting [15]) was -1.21 (inactive); in test [5] (setting [16]), -1.14. The remaining NAD in test [6] is 10 nM (inactive). Also, in test [7], the luciferase signal was 72 AU (inactive).
As to `CCCCc1ccc2nc(NC(=O)OC)[nH]c2c1`, the results for the AC50 in test [8] and in [2] were 118 nM (active) and 0.332 µM (active), respectively. Further, the values for the fold change in test [4] (setting [11]) and in test [4] (setting [12]) were 1.15 (inactive) and 0.509, respectively. Moreover, the cell count amounted to 1770 in test [4] (setting [13]) and 1530 in [4] (setting [14]). Further, the z-score was -2.16 (inactive) in [5] (setting [15]) and 0.696 in [5] (setting [16]).
As to `OC[C@H]1O[C@@H](O[C@@H]2[C@@H](CO)O[C@](O)(CO)[C@H]2O)[C@H](O)[C@@H](O)[C@H]1O`, the compound was called inactive in test [1], in [2] and in test [3]. For the same compound, the results for the fold change in test [4] (setting [11]) and in test [4] (setting [12]) were 0.922 (inactive) and 1.95, respectively. The cell count in test [4] (setting [13]) worked out at 11500; in [4] (setting [14]), 12500. For the same compound, the remaining NAD in test [6] is 10 nM (inactive). For the same compound, in test [7], the luciferase signal was 16 AU (inactive).
For `CCCOc1ccc(C(=O)OCCN(CC)CC)cc1N`, the compound was classed as inactive in [1], in [2] and in [3]. For the same compound, the z-score is 0.278 (inactive) and -0.171 (inactive) and -0.393 (inactive) in [5] (setting [15]); -0.35 and 0.529 and -1.27 in [5] (setting [16]); 0.735 (inactive) and 0.01 (inactive) in test [9]. In addition, the remaining NAD in [6] was 10 nM (inactive). Also, in test [7], the luciferase signal was 212 AU (inactive).
As to `COC(=O)[C@H](Cc1ccccc1)NC(=O)[C@@H](N)CC(=O)O` (H-Asp-Phe-OMe), the call in test [1] and in test [2] was inactive. The fold change in test [4] (setting [11]) was 0.869 (inactive); in test [4] (setting [12]), 2.93. For the same compound, the results for the cell count in [4] (setting [13]) and in test [4] (setting [14]) were 11000 and 12600, respectively. In addition, in test [6], the remaining NAD was 10 nM (inactive). Also, the luciferase signal in [7] is 36 AU (inactive).
With `Cc1nnc(NS(=O)(=O)c2ccc(N)cc2)s1`, the outcome in test [8] and in [2] was inactive. In addition, the fold change in test [4] (setting [11]) is 0.854 (inactive) and 0.859 (inactive) and 0.853 (inactive); in test [4] (setting [12]), 1.13 and 0.759 and 2.93. Moreover, the cell count in test [4] (setting [13]) is 8770 and 7900 and 10600; in test [4] (setting [14]) it was 10300 and 9200 and 12500. The z-score in test [5] (setting [15]) is -0.255 (inactive) and -1.45 (inactive); in test [5] (setting [16]) it was 0.469 and 0.621. For the same compound, in test [6], the remaining NAD is 10 nM (inactive). Also, the luciferase signal in test [7] is 184 AU (inactive).
As to `COc1ccccc1N1CCN(CC(O)COc2cccc3ccccc23)CC1` (stereo unspecified), the compound was classed as inactive in test [1], in test [2], in test [3] and in test [10]. In [6], the remaining NAD was 10 nM (inactive).
In the case of `CCOC(=O)[C@H](CCc1ccccc1)N[C@@H](C)C(=O)N1[C@H](C(=O)O)C[C@@H]2CCC[C@@H]21`, the AC50 in [1] was 16.6 µM (active). For the same compound, the compound was classed as inactive in test [2] and in [3]. Also, the fold change in test [4] (setting [11]) is 0.911 (inactive) and 0.827 (inactive) and 0.868 (inactive); in [4] (setting [12]), 1.49 and 3.09 and 1.08. The cell count in [4] (setting [13]) is 9860 and 10700 and 9970; in [4] (setting [14]) it was 10800 and 13000 and 11500. Moreover, the z-score was -0.258 (inactive) and 0.537 in test [5] (setting [15]); -0.11 and 2.28 in test [5] (setting [16]); 2.63 (inactive) and 0.46 (inactive) in test [9]. Also, the remaining NAD in [6] was 10 nM (inactive). Besides, the luciferase signal in test [7] was 316 AU (inactive).

In general, AC50 refers to the concentration giving half of the maximal activity seen. By IC50 is commonly meant the concentration that gives 50% inhibition.
